Bioassay records (PubChem BioAssay)
Shown are actives, neighbours in structure and some others; about 5.3% of the full set was active somewhere.
PNC inhibitor: perinucleolar compartment assembly inhibition. PC3M PTB-GFP, PNC prevalence imaging, 16 h; active compounds read low. activity change (PNC), negative = inhibition, % at 10 µM. 140,000 compounds, 3.1% hits;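 active = readout at or below -70, meaning at least 70% loss of cells showing the perinucleolar compartment, a nuclear body marking cancer cells; inconclusive = readout between -30 and a set limit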;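 note: plate controls were DMSO wells for no effect and camptothecin positive control wells for full effect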
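Read-out is percentage of cells bearing a perinucleolar compartment, from automated 20x imaging of fixed, Hoechst-stained PC3M PTB-GFP cells. Cells were seeded 4 h, then exposed 16 h to compound (23 nl of library stock) in duplicate plates.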
IMPase Li cell: membrane-permeable IMPase blocker, potentiated with lithium; CHO-M1 cells, IP1 TR-FRET (IP-One), carbachol + lithium; Potency, µM (doses to about 59.4 µM), inactives show at the top dose activity, negative = IMPase inhibition, most hits filed as inhibitors; 210,000 compounds, 0.35% hits;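 note: IP1 builds up when IMPase is blocked and the TR-FRET signal falls; potency is the fitted concentration of half-maximal effect; plate controls were basal vehicle for no effect and high inhibitor control for full effect; nearly all actives have a fitted effect of over 50% in size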
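IP1 accumulation measured by competitive TR-FRET in lysed CHO-M1 cells after 30 min compound exposure at 37C, with a small lithium addition to potentiate weak responses. Hill-equation AC50 from ratio and donor-channel data.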
IMPase cell inh: membrane-permeable compound that blocks inositol monophosphatase; CHO-M1 cells, IP1 accumulation, HTRF TR-FRET ratio; inhibition (IP1 accumulation), % at 46.1 µM; 120,000 tested, under 10 active; AID 901; active = well fitted curve in the direction sought with a large enough effect in the signal ratio, not every such curve was filed as active; inconclusive = small, poorly fitted or top-dose-only effect, or a change in a side signal; inactive = no such curve, though single readings can be large or run the other way; the % refers to the signal ratio;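 note: cells stimulated with carbachol in lithium chloride buffer; plate controls were DMSO basal wells for no effect and reference inhibitor wells for full effect; higher means more IMPase inhibition seen as more IP1 and lower FRET ratio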
Target sequence (P97697 whole entry, looked up): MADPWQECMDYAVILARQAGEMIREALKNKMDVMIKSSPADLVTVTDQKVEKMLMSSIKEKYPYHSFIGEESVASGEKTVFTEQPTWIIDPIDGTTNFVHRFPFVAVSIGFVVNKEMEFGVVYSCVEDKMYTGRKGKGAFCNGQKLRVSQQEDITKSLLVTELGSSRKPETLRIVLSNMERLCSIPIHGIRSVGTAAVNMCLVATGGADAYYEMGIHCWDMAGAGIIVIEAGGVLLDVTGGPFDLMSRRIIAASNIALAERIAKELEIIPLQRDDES
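Carbachol-driven Gq signalling in CHO-M1 cells (2000/well) generates IP1. Compounds that block IMPase raise IP1 and so reduce the FRET signal from Eu-anti-IP1 and d2-IP1 after a 10 min room-temperature lysis.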
ALOX12 inhib: 12-hLO (ALOX12) enzyme inhibition; P18054; purified 12-hLO, xylenol orange hydroperoxide absorbance; Potency, µM (doses to about 57.1 µM), without a hit: at the top dose activity change, negative = inhibition, actives largely listed as inhibitors; 150,000 compounds, 0.12% hits; AID 1452; note: potency is the fitted concentration of half-maximal effect; nearly all actives have a fitted effect of over 55% in size
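Hydroperoxide output read as Fe(III)-xylenol orange absorbance, 573-to-405 nm ratio, after 30 min reaction with 40 uM arachidonic acid. Enzyme: 150 nM purified human 12hLO, 15 min compound preincubation; 25 mM Hepes pH 7.0, room temperature.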
15-hLO-2 inh: blocks human 15-lipoxygenase 2 activity; O15296; purified 15hLO-2, xylenol orange hydroperoxide absorbance; Potency, µM (series often up to 57.1 µM), for inactives: at the highest dose activity change, negative = inhibition, usual class: inhibitors; 110,000 compounds, 0.56% hits; note: potency is the fitted concentration of half-maximal effect; nearly all actives have a fitted effect of over 60% in size
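Read-out: hydroperoxide product oxidises ferrous iron, measured as xylenol orange complex via the 573-to-405 nm absorbance ratio after 30 min. Reaction: 50 nM enzyme, 15 min compound preincubation, 45 uM arachidonic acid, 90 min RT, Hepes pH 7.5 with Triton X-100.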
HPGD inh: inhibitors of human 15-hydroxyprostaglandin dehydrogenase (HPGD); Potency, µM, inactives show at the top dose activity change, negative = inhibition, most hits filed as inhibitors; P15428; 150,000 compounds, 4.3% hits; purified HPGD, NADH fluorescence kinetic, PGE2 substrate; active = well fitted inhibition curve with a large enough effect, not every such curve was filed as active; inconclusive = small, poorly fitted or top-dose-only effect, or another doubt; inactive = no such curve, though single readings can be large or run the other way; note: potency is the fitted concentration of half-maximal effect
Target sequence (P15428 whole entry, looked up): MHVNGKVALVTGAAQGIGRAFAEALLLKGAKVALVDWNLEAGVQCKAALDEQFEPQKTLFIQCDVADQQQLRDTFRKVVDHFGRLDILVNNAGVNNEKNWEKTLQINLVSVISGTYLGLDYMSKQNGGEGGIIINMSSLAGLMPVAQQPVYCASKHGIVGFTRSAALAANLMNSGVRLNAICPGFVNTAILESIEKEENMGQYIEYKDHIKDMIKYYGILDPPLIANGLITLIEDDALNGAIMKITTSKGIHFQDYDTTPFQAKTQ
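20 nM HPGD preincubated 15 min at room temperature with compound in 50 mM Tris-HCl pH 8, 0.01% Tween 20. Started with 1 mM NAD+ and 30 uM prostaglandin E2; NADH fluorescence (360/450 nm) read 5 times over 30-s intervals, last minus first.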
The depositor's hits bear a star; u = inconclusive; x = not tested or not shown; ! = not confirmed by another sample; [ ] = dose if it differs, or a comment. Unless noted, calls come from the whole dose curve; as a rule, active = well fitted curve in the direction sought with a large enough effect; inconclusive = small, poorly fitted or top-dose-only effect, or another doubt; inactive = no such curve, though single readings can be large; an effect the other way counts as inactive or inconclusive. Unless noted, % is set by controls: 0 for no effect and ±100 for the full control effect.

SMILES	PNC inhibitor	IMPase Li cell	IMPase cell inh	ALOX12 inhib	15-hLO-2 inh	HPGD inh
COc1cccc(OC)c1-c1nn2c(-c3cc(-c4ccccc4)n[nH]3)nnc2s1	15	4%[38.3 µM]	4	0%	37%	13µM*
CC(=O)c1ccc(-n2c(-c3cc(-c4ccco4)[nH]n3)n[nH]c2=S)cc1	30	29%[38.3 µM]	6	-8%	u	5.6µM*
CN(C)c1ncc2nc(-c3ccc(F)cc3)c(=O)n(Cc3cccs3)c2n1	x	-3%	x	x	2%	x
CCC(=O)NC(c1cccs1)c1cc([N+](=O)[O-])c2cccnc2c1O (configuration not stated)	44	-1%	x	2.8µM*	x	-12%
CCC1C2CN(C(C)=O)CC=C2C(C#N)=C(N)C1(C#N)C#N (configuration not stated)	-21	-3%[38.3 µM]	5	0%	2%	-7%
O=C(/C=C/c1ccc(O)c(O)c1)OC(Cc1ccc(O)c(O)c1)C(=O)O (configuration not stated)	x	23%	u	-6%	-8%	22µM*!
CCOc1ccc(Br)cc1/C=N/O	-19	-12%[38.3 µM]	14	-11%	7%	11µM*
O=C(CSc1ncnc2c1oc1ccccc12)NC1CCCCC1	16	11µM*	-18	-3%	5%	u
Cc1ccc(NS(=O)(=O)N(C)C)cc1	-100*	-15%	-7	-3%	x	u
CCCCNC(=S)Nc1cccc(C(C)=O)c1	u	4%	x	-1%	x	32µM*
O=C(O)CN1C(=O)c2ccc(Oc3cccc4c3C(=O)N(CC(=O)O)C4=O)cc2C1=O	u	16%[38.3 µM]	-6	-4%	2%	-7%
O=C(O)CSCCC(=O)Nc1ccc(F)cc1	-3	x	8	-3%	6%	x
Clc1cccc(Cl)c1/C=N\Nc1nccs1	u	13%[38.3 µM]	1	-1%	34%	7.9µM*
COC(=O)c1ccc(NC(=O)C2CCCN2S(=O)(=O)c2ccc(C)cc2)cc1 (configuration not stated)	-119*	8%	-2	-10%	x	-3%
COc1ccc(C(=O)/C=C/C(=O)N(Cc2ccc(F)cc2)C(C(=O)NC2CCCCC2)c2ccncc2)c(O)c1 (configuration not stated)	17	8%	x	-3%	x	-9%
Cc1ccccc1N=C1N=C(N)c2ccccc21	-96*	-6%	0	0%	x	-1%
O=C(N1CCOCC1)n1nnc2ccccc21	u	-4%[38.3 µM]	-2	-8%	11%	-5%
Nc1nc(SCc2ccccc2Cl)cc(C(=O)O)n1	x	1%	x	-16%[11.4 µM]	37%[11.4 µM]	-22%
CC(=O)Oc1ccc2c(C)cc(=O)[nH]c2c1	-114*	-25%[38.3 µM]	-8	-2%	-2%	-4%
Cc1cc(=O)oc(C)c1C(=O)OCC(=O)c1ccc(Br)cc1	-90*	17%	3	-26%	x	-27%
O=C1/C(=C/c2cccnc2)SC(=S)N1CC1CCCO1 (configuration not stated)	x	7%	x	x	x	x
O=C(c1ccccc1)N(Cc1cccnc1)C1(C(=O)Nc2ccccc2)CCCCC1	-110*	14%	x	1%	x	-17%
Cc1cc(C)n(/N=C/c2ccc(C(C)C)cc2)c(=O)c1C#N	u	17%	x	2%	x	-31%
O=C(C1CCCN(Cc2cccnc2)C1)N1CCCCC1 (configuration not stated)	-82*	x	5	-12%	-16%	x
CC/C(=C\C1CCCCC1)C(NP(=O)(c1ccccc1)c1ccccc1)c1ccccc1 (configuration not stated)	-90*	6%	x	-4%	x	-7%
SMILES	PNC inhibitor	IMPase Li cell	IMPase cell inh	ALOX12 inhib	15-hLO-2 inh	HPGD inh
CC(=O)c1cccc(CN2CCN(CC(C)C)C(CCO)C2)c1 (configuration not stated)	x	24%	x	x	x	x
CC(=O)Nc1ncc2c(n1)CC(c1ccco1)CC2=O (configuration not stated)	-29	19%[38.3 µM]	-5	6%	11%	-7%
Cc1cc(/C=N/NC(=O)Cn2c3ccccc3c(=O)c3ccccc32)c(C)n1-c1ccccc1	84	-5%[38.3 µM]	1	2%	4µM*	u
O=C(Nc1ccc2c(c1)OCO2)OCc1ccccc1	36	15%[38.3 µM]	-1	-5%	5%	-22%
OCCC1CN(Cc2ccccc2OC2CCCC2)CCN1Cc1ccsc1 (configuration not stated)	x	19%	x	x	x	x
Cc1ccc2nc(C)c(C(=O)NN=C3CCN(C)CC3)n2c1	x	1%	x	x	x	x
CN1CCN(c2ncc3nc(CCc4ccccc4)c(=O)n(Cc4ccc(F)cc4)c3n2)CC1	x	10%	x	2%	53%	u
CN(C)C(=O)OC1=C(c2ccccc2)Sc2ccccc2-n2cccc21	x	10%	x	x	x	x
O=C(NC1CCCC1)c1ccc(CSc2nc3ccncc3n2Cc2ccc(F)cc2)cc1	56	1%	x	-1%	x	3.2µM*
CCCCCCCCCCS(=O)(=O)N/N=C/c1ccc(O)cc1	-3	15%	4	-19%	x	-25%
c1coc(C2Nc3ccccc3C3OCCC23)c1 (configuration not stated)	42	-2%[38.3 µM]	1	8%	15%	u
CCOC(=O)c1cc2ccc(OC)c(OC)c2c(=O)s1	4	21%[38.3 µM]	-11	2%	-3%	-19%
Cc1cc(C)c2nc3c(c([C@H](O)C4CCCCN4)c2c1)CC/C3=C/c1ccc(Cl)cc1 (some centres not stated)	x	2%	x	x	x	-1%
CCOC(=O)Nc1sc(=S)n(C)c1C	-12	9%	-4	-2%	x	25µM*
N#Cc1cccc(NC(=O)N2CCC3(CC2)CCN(C(=O)c2csnn2)CC3)c1	x	11µM*	x	0%	-4%	-1%
Cc1csc(NC(=O)C2C3C=CC(C3)C2C(=O)O)n1 (configuration not stated)	-27	5%[38.3 µM]	2	8%	-1%	-3%
CCCCc1c(C)nc(N)[nH]c1=O	10	-27%[38.3 µM]	u	6%	-13%	-2%
Cc1ccc(CSc2nnc(-c3ccco3)o2)cc1	u	0%[38.3 µM]	-6	-4%	-6%	25µM*
CN(C)c1ncc2nc(-c3cc(F)cc(F)c3)c(=O)n(Cc3cccs3)c2n1	x	5.6µM*	x	-4%	6%	u
Cc1cccc(NC(=S)Nn2cnnc2)c1C	x	1%	x	x	x	x
COc1ccc2nc(NC3=NCCC3)sc2c1	65	0%[38.3 µM]	0	2%	x	-8%
COc1ccc(-n2c(C)c(C(C)=O)c3cc(O)ccc32)cc1	u	-6%	2	-6%	-2%	4µM*
COc1ccc(/C=C(\C#N)C(=O)Nc2cc(S(=O)(=O)N3CCOCC3)ccc2N2CCCC2)cc1	7	5%	x	2%	x	13µM*
